A selection: hits, their analogues and other compounds. The true share with any hit is near 19%.
HT1080NT lethal = qHTS for induction of synthetic lethality in tumor cells producing 2HG: qHTS for the HT-1080-NT fibrosarcoma cell line | 1.6% of 360,000 active | HT-1080-NT fibrosarcoma viability, CellTiter-Glo ATP luminescence, 48 h | Potency, µM (highest dose often 46.1 µM), inactives show at the highest dose activity, negative = less viability, most hits filed as cytotoxic | AID 686970, 2013;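 further: NT is the 2HG producing partner of a matched IDH1 knockdown line; potency means the concentration at half of the fitted maximal effect; 0% = DMSO-treated cells and -100% = media-only wells without cells; nearly all actives have a fitted effect of over 55% in size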
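Luminescent CellTiter-Glo readout after 48 hours of compound exposure at 37 degrees C defined viability of HT-1080-NT cells. Activity was normalized to DMSO wells and cell-free media wells; concentration-response curves were fitted and assigned curve classes.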
DT40 TDP1 no CPT = qHTS for Inhibitors of human tyrosyl-DNA phosphodiesterase 1 (TDP1): qHTS in cells in absence of CPT | DT40 Tdp1-/- hTDP1 cells, no CPT, ATP luminescence, 48 h | Potency, µM (highest dose often 46.2 µM), without a hit: top-dose activity change, negative = growth inhibition, most hits filed as inhibitors | 15% of 420,000 active; further: potency means the concentration at half of the fitted maximal effect; nearly all actives have a fitted effect of over 55% in size
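DT40 Tdp1-/-;hTDP1 cells, no CPT (DMSO vehicle only), 400 cells/well; compounds pin-transferred; ≥48 hr, 37 °C; CellTiter-Glo 30 min RT dark, luminescence read.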
TDP1 cell CPT = qHTS for Inhibitors of human tyrosyl-DNA phosphodiesterase 1 (TDP1): qHTS in cells in presence of CPT; 12% of 420,000 active; Potency, µM (top dose mostly 46.2 µM), without a hit: at the highest dose activity change, negative = growth inhibition, hits mostly inhibitors; chicken DT40 Tdp1-/-;hTDP1 cells + 20 nM CPT, ATP luminescence, 48 h; AID 686979, 2013; further: potency means the concentration at half of the fitted maximal effect; nearly all actives have a fitted effect of over 55% in size
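Chicken DT40 Tdp1-/- cells complemented with human TDP1, 400 cells/well, exposed to compounds plus 20 nM camptothecin for at least 48 h at 37 C; viability read as ATP content by CellTiter-Glo luminescence.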
ELG1 repair inh = qHTS screen for small molecules that inhibit ELG1-dependent DNA repair in human embryonic kidney (HEK293T) cells expressing luciferase-tagged ELG1. 2.3% of 330,000 active. AID 504467, 2011. HEK293T ELG1-luciferase reporter, luminescence, 16 h; DNA damage induced by 5-fluorouridine. Potency, µM (top dose mostly 46.1 µM), inactives show top-dose activity change, negative = inhibition, most hits filed as inhibitors; further: potency means the concentration at half of the fitted maximal effect; nearly all actives have a fitted effect of over 55% in size
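In this reporter screen, reduction of luminescence relative to DMSO vehicle indicated activity. Compounds and 5-fluorouridine were added together to 2,000 cells per well, incubated for 16 hr at 37 °C, then developed with ONE-Glo.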
IL1B secr inh = qHTS for Inhibitors of Inflammasome Signaling: IL-1-beta AlphaLISA Primary Screen | THP-1 LPS/ATP IL-1B secretion, AlphaLISA, 16 h; hits give low values | activity change, % at 57.5 µM | 4.7% of 360,000 active; in the data active means activity change below about -50%; inconclusive means mostly about -30% to -49%
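Secreted IL-1B measured by AlphaLISA bead assay after 16 h compound exposure of THP-1 cells; compounds (final up to 57.5 uM) added 1 h before LPS (250 ng/mL) and ATP (1.25 mM) stimulation; lower signal means less secretion.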
HT1080 IDH1KD tx = qHTS for induction of synthetic lethality in tumor cells producing 2HG: qHTS for the HT-1080-IDH1KD cell line; HT-1080 IDH1 knockdown viability, ATP luminescence, 48 h; Potency, µM (titrated, usually from 46.1 µM), for inactives: at the top dose activity, negative = toxicity, hits mostly cytotoxic; 2% of 360,000 active;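 further: potency means the concentration at half of the fitted maximal effect; 0% = DMSO wells and -100% = cell-free medium wells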
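% activity derives from luminescence (CellTiter-Glo), normalised to DMSO and no-cell wells. HT-1080-IDH1KD cells, 750/well, had 48 h compound exposure at 37 °C.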
* marks the source's active call; other numbers are inactive results; ? = inconclusive; nt = no result given; ! = a repeat was not active. Unless noted, the call rests on the fitted dose curve; in most records, active means well fitted curve in the direction sought with a large enough effect; inconclusive means small, poorly fitted or top-dose-only effect, or another doubt; inactive means no such curve, though single readings can be large; an effect the other way counts as inactive or inconclusive. Unless noted, on the % scale 0 is the no-effect control and ±100 the full control effect.

SMILES	HT1080NT lethal	DT40 TDP1 no CPT	TDP1 cell CPT	ELG1 repair inh	IL1B secr inh	HT1080 IDH1KD tx
Cc1ccc(C(=O)Nc2cc3cc(Cl)ccc3oc2=O)cc1	nt	1.5µM*	1.2µM*	nt	nt	nt
NNC(=O)c1cccn(Cc2cccc(C(F)(F)F)c2)c1=O	-5%	?	15µM*	?	-2	-15%
COc1ccc(-c2csc(NC(=O)c3ccccc3C(=O)O)n2)cc1	5%	3%	0%	21%	-7	0%
CCOc1cc(/C=N/NC(=O)COc2ccc(Cl)cc2)ccc1OS(=O)(=O)c1ccccc1	-23%	23µM*	?	0%	17	?
O=C(Nc1nc(-c2ccc(Cl)cc2)cs1)NC1CCCCC1	-25%	?	?	?	0	?
O=S(=O)(c1cccs1)N1CN(Cc2cccs2)c2nc3ccccc3nc21	-18%	16µM*	?	1%	-10	-17%
O=C(COC(=O)c1cc(=O)[nH]c(=O)[nH]1)Nc1cccc(Cl)c1	2%	14%	-1%	14%	21	1%
CC(C)Oc1ccc(CNC(=O)CCC(=O)N2CC(C)Sc3ccccc32)cc1 (configuration not stated)	19%	?	16µM*	-5%	0	-3%
COc1cc(/C=N/NC(=O)COc2ccc(C)cc2)ccc1OC(=O)c1cccs1	8%	26µM*	?	?	-24	5%
COc1cccc(-c2cnc3c(NC(C)=O)cc(-c4ccsc4)cn23)c1	-30%	15µM*	13µM*	nt	-10	-12%
CCN(CC)c1ccc2cc(C(=O)c3cccs3)c(=O)oc2c1	-1%	?	18µM*	nt	-52*	-4%
O=C1N[C@@H](Cc2ccccc2)C(=O)N2CCCC12 (some centres not stated)	6%	-11%	-10%	19%	15	11%
CC(C)CC(=O)NN(C)c1nc(-c2ccccc2)nnc1C(F)(F)F	3%	?	-21%	-9%	17	-1%
CC(=O)NCCc1nc2cc(NC(=O)c3ccc(Cl)cc3)ccc2n1C	4%	0%	-1%	?	20	1%
Cc1onc(-c2c(F)cccc2Cl)c1C(=O)OCC(=O)NC(=O)NCC(C)C	-25%	7.3µM*	-23%	-20%	-19	-17%
CCC(=O)N1c2ccc(S(=O)(=O)NCCc3ccc(C)cc3)cc2CC1C (configuration not stated)	2%	-9%	-27%	13%	13	0%
O=C1N/C(=N/N=C/c2ccco2)SC1Cc1ccccc1 (configuration not stated)	0%	?	-18%	0%	31	-2%
Cc1ccc(N(Cc2ccccc2)C(=O)Cc2ccc(S(=O)(=O)N3CCOCC3)s2)cc1	2%	?	?	24%	1	1%
Cc1ccsc1C(=O)N1CCCC(C)(C(=O)O)C1 (configuration not stated)	16%	-4%	-35%	nt	16	23%
O=C(Oc1ccc(Cl)c2cccnc12)N1CCCCC1	0%	-9%	5%	?	10	-23%
FC(F)(F)c1ccccc1-c1ccc2nncn2c1	?	-13%	-20%	nt	4	3%
